This note sets out measurements from PubChem BioAssay.

Activity calls are given as the source filed them.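 The calls were made as follows: active = z-score of at least 1.8 in each of two replicates, scored against plate mean and spread of sample wells; inactive = the rest.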

The assay is described as follows: galactose survival enhancers in mitochondrial complex I cybrids – cell-based, galactose medium, ATP luminescence, primary screen (AID 1645843).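 Also: positive z means more ATP and so rescue of galactose-driven cybrid death.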 As to conditions: complex I mutant cybrid cells, 72 h, active compounds read high.
Regarding `CC(CCN1CCC(n2cc(CO)nn2)CC1)CC(C)(C)C` (stereo unspecified), the z-score was -0.48 (inactive).
Next, `Cc1cnc(CNC(=O)c2cccc(Nc3ncnc4c3cnn4C)c2)cn1`: -0.83 (inactive); `COc1cccc(CN2CCN(C(=O)c3cc4cc(OC)ccc4[nH]3)CC2=O)c1`: -0.41 (inactive).
To `CCC1(CC)CC1C(=O)N1CCC(n2cc(C3(O)CCCC3)nn2)CC1` (stereo unspecified) belongs -0.565 (inactive); to `COc1nccnc1-c1cccc(-n2cccn2)c1`, -0.545 (inactive); to `COc1ccc(CN2CCN(c3nccc(-c4c(C)nn(C)c4C)n3)CC2=O)cc1`, 1.14 (inactive).
